# An excerpt weighted towards active compounds, which were near 6.8% of everything screened.
# KB-V1 cytotox = kills drug-selected multidrug resistant KB-V1 cells. actives 3.4% (n = 400,000). Potency, µM (titrated, usually from 46.1 µM), usual class: cytotoxic. AID 1347076. KB-V1 MDR cells viability, CellTiter-Glo, 72 h; note: % is set by controls: 0 for no effect and ±100 for the full control effect; nearly all actives have a fitted effect of over 60% in size
#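 Cytotoxicity via CellTiter-Glo luminescence after 72 h compound exposure at 37 degrees C. Cells: drug-selected KB-V1 line, DMEM phenol-red free plus 10% FBS. Compounds tested at multiple concentrations; normalized data fitted to concentration-effect curves.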
# SW480 rereplic = inducers of DNA re-replication in SW480 colon cancer cells. actives 1.8% (n = 340,000). Potency, µM (highest dose often 46.1 µM), inactives show at the highest dose re-replication activation, usual class: activators. SW480 DNA re-replication, Hoechst DNA content imaging, 48 h; note: % of control where 0% means no effect; nearly all actives have a fitted effect of over 55% in size
#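 250 cells/well; 23 nL cpd via pin tool; 48 hr, 37 C, 5% CO2; Hoechst 40 min; imager read of total nuclear intensity, ex 405/em 500-530 nm.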
# PTAP TSG101 blk = blocks PTAP/TSG101 interaction to inhibit HIV-1 budding | Fluorescence polarization, FITC-PTAP peptide / Tsg101 binding | Potency, µM (doses to about 115 µM), without a hit: at the top dose activity change, negative = inhibition, hits mostly inhibitors | 340,000 tested, under 10 active; active = well fitted inhibition curve with a large enough effect in the main read-out, with a control signal flat, not every such curve was filed as active; inconclusive = small, poorly fitted or top-dose-only effect, or effect the other way, or a change in a side signal; inactive = no such curve, though single readings can be large or run the other way; note: % of control where 0% means no effect
# Target sequence (Q99816 whole entry, looked up): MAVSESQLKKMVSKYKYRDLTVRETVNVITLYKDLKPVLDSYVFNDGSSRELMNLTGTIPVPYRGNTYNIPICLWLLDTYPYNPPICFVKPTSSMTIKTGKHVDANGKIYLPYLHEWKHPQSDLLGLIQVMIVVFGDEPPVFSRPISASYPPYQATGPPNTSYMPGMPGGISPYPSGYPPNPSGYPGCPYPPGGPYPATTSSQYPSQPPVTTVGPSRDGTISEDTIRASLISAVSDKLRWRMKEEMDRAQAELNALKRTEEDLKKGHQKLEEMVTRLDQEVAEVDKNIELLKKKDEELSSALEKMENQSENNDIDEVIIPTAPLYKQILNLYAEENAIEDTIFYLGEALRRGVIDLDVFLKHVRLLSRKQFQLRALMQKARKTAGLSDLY
#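 Fluorescence polarization binding of Tsg101 binding domain (10 uM final) to FITC-labeled PTAP peptide (50 nM final) in HEPES pH 7.5 buffer with NaCl, Tween 20, EDTA, TCEP. Compounds added before peptide; binding 20 min at RT.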
# MCF10A rerep = DNA re-replication induction in MCF 10a cells | MCF 10A DNA re-replication, Hoechst nuclear intensity, 48 h | Potency, µM (titrated, usually from 46.1 µM), without a hit: at the top dose activity, positive = re-replication, actives largely listed as activators | actives 2.9% (n = 350,000); note: % of control where 0% means no effect; nearly all actives have a fitted effect of over 50% in size
# KB-3-1 tox = KB-3-1 parental cell cytotoxicity; KB-3-1 viability, CellTiter-Glo ATP luminescence, 72 h; Potency, µM (series often up to 46.1 µM), hits mostly cytotoxic; actives 1.4% (n = 400,000); note: % is set by controls: 0 for no effect and ±100 for the full control effect; nearly all actives have a fitted effect of over 60% in size
#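 KB-3-1 parental drug-naive adenocarcinoma cells in DMEM/10% FBS, incubated 72 h at 37 C with pin-transferred compounds across a concentration series. Viability by CellTiter-Glo luminescence; concentration-response curves fitted after normalization.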
# PINK1 expr mod = PINK1 expression modulation; PINK1 immunofluorescence, high-content cytometry, 24 h; Potency, µM (series often up to 76.6 µM), inactives show at the highest dose activation (PINK1 increase), hits mostly activators; actives 0.2% (n = 410,000); AID 624263; active = well fitted activation curve with a large enough effect; inconclusive = small, poorly fitted or top-dose-only effect; cell line not stated here; note: % of control where 0% means no effect; nearly all actives have a fitted effect of over 65% in size
#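 Stable cell line, 250 cells/well, 12 h attachment; compounds pinned at 5 concentrations, 24 h; CCCP control. Fixed with nuclear dye, primary antibodies 12 h at 10 degrees C, secondary plus cell stain; laser-scanning cytometer read.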
# An asterisk follows results filed as active; i = inactive; ? = inconclusive; . = not tested or not shown; [ ] = another dose, or the depositor's remark. Unless noted, calls come from the whole dose curve; as a rule, active = well fitted curve in the direction sought with a large enough effect; inconclusive = small, poorly fitted or top-dose-only effect, or another doubt; inactive = no such curve, though single readings can be large; an effect the other way counts as inactive or inconclusive. Potency is the fitted concentration of half-maximal effect.
SMILES,KB-V1 cytotox,SW480 rereplic,PTAP TSG101 blk,MCF10A rerep,KB-3-1 tox,PINK1 expr mod
Cc1ccc(O)c(-c2ccnc3cc(-c4ccc(Cl)cc4)nn23)c1,i,.,.,.,i,8.8%
CCCn1c(NC(=S)Nc2ccccc2)nc2ccccc21,16.4µM*,.,-2.0%,?,?,2.5%
Cc1ccc(P(=O)(c2ccc(C)cc2)[C@@H](NC(c2ccccc2)c2ccccc2)c2ccccc2)cc1,20.6µM*,.,.,.,?,?
COC(=O)c1cc(C(=O)c2ccc(Cl)cc2)n2c(=O)/c(=C\N(C)C)sc12,?,2.5%,?,?,8.2µM*,9.1%
Nc1c(S(=O)(=O)c2cccs2)c2nc3ccccc3nc2n1Cc1cccs1,i,-3.4%,1.7%,-1.0%,i,?
Cc1ccc(NC(=O)CCC(=O)N2CCSc3ccccc32)cc1,.,.,.,.,.,1.6%
Cc1ccc(-c2cn(-c3ccc(Cl)cc3)c(S(=O)(=O)CC(=O)Nc3ccccc3)n2)cc1,?,.,.,.,i,-1.0%
CCCc1cc(=O)[nH]c(SCCc2ccccc2)n1,16.4µM*,-8.1%,1.4%,-7.0%,?,-1.0%
CCOc1ccc(C2Nc3ccc4ccccc4c3-c3c2c(=O)oc2ccccc32)cc1 (centres undefined),i,?,-4.2%,5.17µM*,i,4.5%[38.3 µM]
Cc1cccc(C)c1OCC(=O)N=Nc1c(O)[nH]c2ccc(Br)cc12,?,?,-2.4%,20.6µM*,i,12.5%[38.3 µM]
COc1ccccc1CNC(=O)CSCc1nc(-c2ccc(OC)c(OC)c2)oc1C,i,.,.,.,i,-1.0%
NC(=O)C1CCN(CC(=O)Nc2ccc3c(c2)OCCO3)CC1,i,-4.8%,-2.2%,-3.9%,i,-0.7%
c1cc2c(cc1-c1[nH]ncc1CN1C[C@H]3CC[C@H]1C3)OCO2,i,5.8µM*,-3.8%,17.0%,i,3.5%
Cc1csc(SCc2nc3sc4c(c3c(=O)[nH]2)CCC4)n1,5.17µM*,-6.6%,-0.1%,15.5%,i,4.4%
COc1ccc(NC2=C(Cl)C(=O)N(CCc3ccccc3)C2=O)cc1,i,1.6%,-3.5%,-0.5%,i,0.5%
CCOc1ccc(-c2c(C)nn3c(C)c(C(=O)Nc4cccc(Cl)c4C)cnc23)cc1OCC,i,.,.,.,i,1.4%
O=C(NCC1CCCO1)c1nn2c(C(F)(F)F)cc(-c3cc(Br)cs3)nc2c1Br (centres undefined),i,5.8µM*,8.6%,14.6µM*,i,?
COc1ccc(/C=C2/CC/C(=C\c3ccc(OC)c(OC)c3OC)C2=O)c(OC)c1OC,2.06µM*,?,1.1%,9.1%,i,?
CCOc1ccc(NC(=O)CSC2=NCCN2)cc1,i,-1.7%,-3.7%,7.7%,i,-1.4%
CCOC(=O)Cn1c(S(=O)(=O)Cc2ccc(Cl)cc2)nc(-c2ccccc2)c1-c1ccccc1,7.31µM*,7.9%,4.5%,?,?,4.8%[38.3 µM]
O=C(Nc1cccc(C(F)(F)F)c1)C1Cc2c(-c3ccccc3Oc3ccccc3)ccnc2O1 (centres undefined),18.4µM*,.,.,.,?,8.0%
O=[N+]([O-])c1ccc(S(=O)(=O)N2CCN(Cc3c[nH]c4ccccc34)CC2)cc1,20.6µM*,3.2%,0.5%,19.3%,i,-3.2%[38.3 µM]
CCN(CC)c1ccc(NC(=O)c2cc(Cl)ccc2OC)cc1,?,-1.7%,-3.7%,?,i,0.3%
O=C(Nc1cc2c(cc1Br)OCCCO2)c1ccccc1,20.6µM*,-72.5%,-1.6%,-26.3%,i,0.9%
CCN(CC(=O)NC1CCCCCC1)S(=O)(=O)c1ccccc1,i,-7.4%,1.5%,-3.6%,i,-0.6%
COCCCn1c(=N)c(C(=O)NC2CCCCC2)cc2c(=O)n3ccccc3nc21,i,5.17µM*,0.2%,3.26µM*,i,-1.1%
